Records with an inconclusive call do not appear. Activity calls are given as the source filed them. The call rests on the fitted dose curve; in most records, active means well fitted inhibition curve with a large enough effect; inconclusive means small, poorly fitted or top-dose-only effect; inactive means flat fitted curve, though single readings scatter.
Biological target: Calcium and integrin-binding protein 1 (Homo sapiens) (UniProt Q99828)
Assay: Primary qHTS for Identification of Calcium Integrin Binding Protein 1 (CIB1) Competitor (AID 1508620);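 further: GST tagged CIB1 binding a fluorescein labelled alphaIIb integrin peptide tracer; top concentration of the series differs between compounds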
Settings: CIB1-GST / FITC-alphaIIb peptide fluorescence polarization; series mostly up to 114 µM; activity change, negative = inhibition: at the top concentration
Outline: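 CIB1-GST (1 uM final) and compound incubated 15 min at room temperature before adding FITC-alphaIIb peptide tracer (100 nM final). Competition for binding read by fluorescence polarization (ex 480, em 540) after another 15 min at room temperature.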
On the % scale 0 is the no-effect control and ±100 the full control effect.

Chain of Calcium and integrin-binding protein 1 (Homo sapiens) (Q99828 whole entry, looked up): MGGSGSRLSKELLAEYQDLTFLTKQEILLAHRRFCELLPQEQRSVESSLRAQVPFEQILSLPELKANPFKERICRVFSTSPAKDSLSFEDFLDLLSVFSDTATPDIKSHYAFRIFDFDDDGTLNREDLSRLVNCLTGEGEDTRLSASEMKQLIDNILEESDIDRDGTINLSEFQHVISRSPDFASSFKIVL

For CCCCCCNC(=O)Nc1nnc(-c2ccncc2)s1, which “activity change, negative = inhibition” value is on record?
Its value is -5.35% (inactive).

Which “activity change, negative = inhibition” value does the source give for Cc1cc(C)nc(NC(=S)N2CCN(c3ccc([N+](=O)[O-])c4cccnc34)CC2)c1 here?
Its value is -1.18% (inactive).

How did the “activity change, negative = inhibition” value turn out when Cc1cccc(-n2cnc3cc(C(=O)N4CCCCC4)ccc32)c1 was run?
Its value is -1.74% (inactive).

How did the “activity change, negative = inhibition” value turn out when COc1cc(OC)cc(-c2nnc3n2N=C(c2c(OC)cccc2OC)CS3)c1 was run?
Its value is 5.77% (inactive).

Which “activity change, negative = inhibition” value does the source give for FC(F)Oc1ccc(C2=Nn3c(nnc3-c3ccccc3C(F)(F)F)SC2)cc1OCC1CC1 here?
Its value is -4.75% (inactive).

COc1cnccc1-c1nc(Nc2ccc(F)c(F)c2)c2ccccc2n1 was tested. Which “activity change, negative = inhibition” value did it give?
Its value is -16.2% (inactive).

With Cc1ccsc1CN(C)c1ncnc2ccc(-c3ccoc3C)cc12 as the compound, how does the “activity change, negative = inhibition” value read?
The value was -12.8% (inactive).

With Fc1ccc(-c2nnc(CCCCSc3nnc(-c4cccc5ccccc45)o3)o2)cc1 as the compound, how does the “activity change, negative = inhibition” value read?
Its value is 3.92% (inactive).

With O=C(NC1CCCc2c1cnn2-c1ccc(F)cc1F)C1CC1 (stereo not given) as the compound, how does the “activity change, negative = inhibition” value read?
The value was 0.633% (inactive).

How did the “activity change, negative = inhibition” value turn out when Cc1nnc(-c2ccccc2C(C)C)nc1NCc1ccc(-c2cccnc2)cc1 was run?
The value was -4.41% (inactive).

With CCn1cnc2c(Nc3ccc(CC(=O)N=C(N)N)cc3)nc(C#N)nc21 as the compound, how does the “activity change, negative = inhibition” value read?
Its value is 2.97% (inactive).

Which “activity change, negative = inhibition” value does the source give for O=C(OCC#CCSc1nnc(-c2cccc3ccccc23)o1)c1cc2ccccc2o1 here?
The value was -3.02% (inactive).

Which “activity change, negative = inhibition” value does the source give for CC(C)Cc1ccc(-c2ccc(=O)n(CC(=O)NCCc3ccccc3)n2)cc1 here?
Its value is -0.389% (inactive).

Which “activity change, negative = inhibition” value does the source give for COC(=O)c1ccc(OC(C)=O)c2ncccc12 here?
Its value is -14.7% (inactive).

How did the “activity change, negative = inhibition” value turn out when Cn1c2cc(C(=O)O)sc2c2cnn(Cc3ccccc3F)c(=O)c21 was run?
The value was -1.69% (inactive).

How did the “activity change, negative = inhibition” value turn out when CCNC(=O)c1ccc(-c2ccc3ncnc(NCc4ccc(C)o4)c3c2)o1 was run?
The value was -6.77% (inactive).

How did the “activity change, negative = inhibition” value turn out when O=C(Nc1ccc(Cl)c([N+](=O)[O-])c1)Nc1nnc(C2CCCCC2)s1 was run?
The value was -0.73% (inactive).

With Cc1c(Br)cc(F)c([S+](=O)([O-])N2CCN([S+](=O)([O-])c3ccc4c(c3)OCCO4)CC2)c1F as the compound, how does the “activity change, negative = inhibition” value read?
Its value is 5.41% (inactive).

With Cc1ccc(-c2nnc(NC(=O)Nc3ccc4ccccc4c3)s2)cc1 as the compound, how does the “activity change, negative = inhibition” value read?
Its value is 4.64% (inactive).

With Cc1ccnc(NC(=S)N2CCN(c3cccc([N+](=O)[O-])c3)CC2)c1 as the compound, how does the “activity change, negative = inhibition” value read?
The value was -15.1% (inactive).

Cc1ccc(OCCn2c(CCNC(=O)C3CCN(C(=O)OC(C)(C)C)CC3)nc3ccccc32)cc1 was tested. Which “activity change, negative = inhibition” value did it give?
The value was -3.51% (inactive).

COc1cccc(C2c3c(ncn(-c4ccccc4)c3=N)Oc3ccc4ccccc4c32)c1 (stereo not given) was tested. Which Potency did it give?
The Potency was “inactive”.

COc1cc(F)c(S(=O)(=O)N2CCCN(S(=O)(=O)c3cccc(NC(C)=O)c3)CC2)c(F)c1 was tested. Which “activity change, negative = inhibition” value did it give?
Its value is -3.02% (inactive).

COc1ccc(C[C@H](C(=O)O)N2C(=O)c3ccc(C(=O)O)cc3C2=O)cc1 was tested. Which “activity change, negative = inhibition” value did it give?
The value was 3.91% (inactive).

With O=C(Nc1ccc(Cl)c(Cl)c1)Nc1nnc(Br)s1 as the compound, how does the “activity change, negative = inhibition” value read?
Its value is 1.17% (inactive).

How did the “activity change, negative = inhibition” value turn out when Cc1ccc(N2C(=O)c3ccccc3C2=O)c(C)c1 was run?
Its value is 6.62% (inactive).

Which “activity change, negative = inhibition” value does the source give for COc1cccc(Nc2nc(C#N)nc(NC3CCCC3)n2)c1 here?
Its value is -3.51% (inactive).

With Cc1nnc(-c2cnn(C)c2N)n1CCCc1cccnc1 as the compound, how does the “activity change, negative = inhibition” value read?
Its value is 7.75% (inactive).

For Cc1ccc(S(=O)(=O)Nc2cccc3ccc(C)nc23)cc1, which “activity change, negative = inhibition” value is on record?
Its value is 1.08% (inactive).

For CC(C)(C)c1ccc(C[C@H](C(=O)O)N2C(=O)c3ccc(C(=O)O)cc3C2=O)cc1, which “activity change, negative = inhibition” value is on record?
The value was 1.88% (inactive).

Cc1cc(NS(=O)(=O)c2cc3c(cc2F)NC(=O)CC3)ccc1Cl was tested. Which Potency did it give?
Its Potency is “inactive”.

O=[S+]([O-])(Nc1cnc2ccccc2c1)c1ccc(NCc2ccc(Cl)cc2O)cc1 was tested. Which “activity change, negative = inhibition” value did it give?
The value was -4.96% (inactive).

O=C(CSc1nnc(-c2cccc(S(=O)(=O)N3CCCC3)c2)n1-c1ccccc1)Nc1ccc(F)cc1 was tested. Which “activity change, negative = inhibition” value did it give?
Its value is -0.658% (inactive).

With CCC(CC)C(=O)NCCc1nc2ccccc2n1CCOc1ccc(C)cc1 as the compound, how does the “activity change, negative = inhibition” value read?
Its value is 19.4% (inactive).

CC(C)(C)OC(=O)N1CCN(c2ccc(NCc3ccc(-c4cccc([N+](=O)[O-])c4)o3)cc2)CC1 was tested. Which “activity change, negative = inhibition” value did it give?
The value was -3.14% (inactive).

Which “activity change, negative = inhibition” value does the source give for CN1CCN(C(=O)c2cccc(-c3ccc(CNc4ccc(N5CCN(C(=O)OC(C)(C)C)CC5)cc4)o3)c2)CC1 here?
The value was -2.72% (inactive).

How did the “activity change, negative = inhibition” value turn out when Nc1cc(-c2nc(Nc3ccc(F)c(F)c3)c3ccccc3n2)ccn1 was run?
The value was 5.26% (inactive).

With CCOC(=O)C1CCN(C(=O)C2(NC(=O)Nc3ccccc3Cl)CC2)CC1 as the compound, how does the “activity change, negative = inhibition” value read?
Its value is -2.13% (inactive).

CCN(CC)C(=O)COC(=O)c1ccc(S(C)(=O)=O)c([N+](=O)[O-])c1 was tested. Which “activity change, negative = inhibition” value did it give?
Its value is -6.92% (inactive).

With Cc1cc2c(s1)c1cnn(Cc3ccccc3)c(=O)c1n2C as the compound, how does the “activity change, negative = inhibition” value read?
The value was 1.99% (inactive).
